# Tests used:
# Assay in all cases: PBM binding z-score (relative to random genomic background probes); higher = stronger binding; sequences stand for … in GC…GCGATTGACAGCGTAGAATGAAGG
# [1] = tested on: FXR:RXRa (NR concentration 270 nM, RXRa partner concentration 90 nM)
# Procedure, shortened: (§1)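 Random background probes are the reference for binding z-scores. These scores derive from regression-normalized fluorescence on custom Agilent 4×180K protein-binding microarrays incubated 1 h with ligand-free nuclear receptor dimers. Binding was detected with antibodies against each partner (one per run).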
# [2] = tested on: LXRa:RXRa (NR concentration 270 nM, RXRa partner concentration 90 nM)
# Procedure, shortened: as §1
# [3] = tested on: LXRa homodimer (NR concentration 270 nM)
# Procedure, shortened: as §1
# [4] = tested on: LXRb:RXRa (NR concentration 270 nM, RXRa partner concentration 90 nM)
# Procedure, shortened: as §1
# [5] = tested on: LXRb homodimer (NR concentration 270 nM)
# Procedure, shortened: as §1
# [6] = tested on: PPARa:RXRa (NR concentration 270 nM, RXRa partner concentration 90 nM)
# Procedure, shortened: as §1
# [7] = tested on: PPARg:RXRa (NR concentration 180 nM, RXRa partner concentration 90 nM)
# Procedure, shortened: as §1
# [8] = tested on: PPARg:RXRa 270nM:90nM, anti-RXR (NR concentration 270 nM, RXRa partner concentration 90 nM)
# Procedure, shortened: as §1
# [9] = tested on: PPARg:RXRa 30nM:10nM, anti-RXR (NR concentration 30 nM, RXRa partner concentration 10 nM)
# Procedure, shortened: as §1
# [10] = tested on: PPARg:RXRa 90nM:30nM, anti-RXR (NR concentration 90 nM, RXRa partner concentration 30 nM)
# Procedure, shortened: as §1
Sequence,PBM binding z-score [1],PBM binding z-score [2],PBM binding z-score [3],PBM binding z-score [4],PBM binding z-score [5],PBM binding z-score [6],PBM binding z-score [7],PBM binding z-score [8],PBM binding z-score [9],PBM binding z-score [10]
CTACCAATGTGAACAAGGTCGTTGATTACTATTC,0.783,1.15,0.608,1.83,0.441,1.51,0.331,0.322,0.12,0.449
AATACAGGGTCACTAGGCCAGAGTCGGTACGAAT,6.27,4.74,0.695,3.82,0.88,5.61,8.1,6.36,3.03,5.2
AGTCAAAGTTCATCTAGGAAACGTAAGATATGCT,6.71,5.87,4.88,3.9,2.09,4.85,6.43,6.21,3.53,5.16
GCTGCTACGTCAGGTTGGTCAGCTAACGGGTACG,-0.416,-0.646,-0.592,-0.968,-0.619,-0.713,-0.0701,-0.954,-0.756,-0.888
TCATATAGGGAAATGCTAGGTGAAAGTCCGATCT,1.31,0.732,0.053,0.609,-0.0156,0.83,0.563,2.3,3.82,2.91
CCTAGTTGGTCAGGAGGTCACGCACCGGATATGA,4.29,4.22,2.24,3.81,0.661,4.65,4.41,4.64,2.02,3.5
TGAATGAGGTTATAAGATCAGGGGACGTTGCAAA,1.42,1.51,-0.106,1.61,0.309,2.73,1.65,1.96,0.887,1.28
CGTCAAAGTTCAAGGTAACCTAACAGAAAGCAGC,6.46,5.68,2.88,3.53,0.767,5.05,4.79,5.23,1.93,3.95
TCTATTAGTTGATTAGGGCAACCGGAACAGCGGA,0.61,0.628,0.183,0.539,0.503,0.953,0.188,1.84,3.7,2.79
TCTGCTAGGTCAGTGGGTCAGCTAACGAGCTGCC,1.49,1.09,-0.548,0.738,0.0153,3.41,5.03,4.53,2.11,3.51
AGATTGAGGTTATACGTAGATCAGGGAAGAAAGT,1.82,1.79,0.26,1.37,0.202,2.91,1.21,1.56,0.644,1.05
TCTGCTAGGTCAAAGATGGTCAGCTAATCTGCTA,3.55,3.06,0.0702,2.07,0.0441,3.73,3.32,4.37,2.61,3.76
CAAACTAGGTCAACGGTCAAAGTCGAGCCAACCA,5.58,4.31,2.25,3.09,0.978,6.16,11,9.5,8.86,11
CGAACTAGGTAATCCAGGACAGTGAATACATTGA,-0.0818,-0.39,-0.012,-0.349,-0.454,1.23,1.56,0.982,0.536,0.507
GCATATAGGTCATACAAGGTGAAAGTCCGATTGT,6.4,5.8,2.37,4.27,0.913,5.75,7.36,6.55,4.09,6.05
CGAACTAGGTCATCCAGGAAAGTGAATACATTGA,4.43,2.64,0.469,2.15,0.453,5.01,7.91,6.29,4.25,5.91
CGTCCAAGGTCAGAGAGGTCTGTGAATGCCGAGT,4.66,3.14,0.0313,2.1,-0.51,3.92,2.27,2.64,0.0649,1.45
CCTACTGGGGCATAAGGTTACCATAAGCCAGCCC,0.331,1.69,-0.117,0.717,-0.859,2.47,3.73,4.44,2.09,4.09
CAGCCTAGGTCATGGCCAGTATAGGAGGAACGTT,4.47,3.18,-0.187,1.92,-0.552,3.81,2.34,2.86,0.578,1.71

# Reference: the supplement of paper PMC6555819
